In the library only some 1.4% were active in any assay of this set; here they are far more common.
MenB inh: blocks the Mycobacterium tuberculosis MenB enzyme; MenB enzyme assay, absorbance read-out; inhibition, % (concentration not given with the values); 0.43% of 100,000 active; AID 540299; in the data active = inhibition above about 21%, passing the limit was not always enough
Target sequence (P9WNP5 whole entry, looked up): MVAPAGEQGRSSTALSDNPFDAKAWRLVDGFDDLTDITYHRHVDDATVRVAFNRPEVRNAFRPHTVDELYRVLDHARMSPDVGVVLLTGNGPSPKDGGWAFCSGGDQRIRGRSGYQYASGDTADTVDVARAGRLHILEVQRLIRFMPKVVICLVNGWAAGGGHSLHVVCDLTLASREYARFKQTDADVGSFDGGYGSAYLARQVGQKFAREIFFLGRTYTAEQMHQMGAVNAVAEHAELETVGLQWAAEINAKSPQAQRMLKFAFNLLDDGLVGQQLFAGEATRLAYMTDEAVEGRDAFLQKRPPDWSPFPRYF
AID504770: E. coli YBA685 growth inhibition, screen for V. cholerae RctB inhibitors; E. coli YBA685 rctB-dependent plasmid, OD600 growth, 3 h; active compounds read low; z-score (concentration not given with the values); 0.27% of 130,000 active; in the data active = z-score below about -2, passing the limit was not always enough
Mtb MbtI inh: blocks the Mycobacterium tuberculosis siderophore enzyme MbtI | P9WFX0 | purified MbtI enzyme, fluorescence intensity read-out | inhibition, % (concentration not given with the values) | 0.89% of 100,000 active; in the data active = inhibition mostly above about 56%, no sharp cut-off; inactive = mostly below about 77%
PV pol inh: inhibitors of poliovirus RNA polymerase binding and polymerization; poliovirus polymerase elongation, fluorescence polarization; active compounds read low; % elongation, % (compound at 16.7 µg/mL); 0.66% of 150,000 active; AID 588519; in the data active = % elongation below about 90%
* hit, by the source's call; i = inactive; x = no result shown; ! = not active in a repeat.

SMILES	MenB inh	AID504770	Mtb MbtI inh	PV pol inh
O=c1[nH]cnc2c1cnn2-c1ccc(C(F)(F)F)cn1	x	-1.05	40.6	99.0
COc1cc(N)ccc1OC(C)C	-66.8	-0.8	-6.5	102.0
CC1Cc2ccccc2N1C(=O)C1CCN(S(=O)(=O)c2ccc(-n3cnnn3)cc2)CC1 (configuration not stated)	39.3*	0.3	1.6	102.0
CSc1sc(C(=O)Sc2ccccc2)cc1S(=O)(=O)C(C)C	-7.6	-0.65	-7.0	82.0*
CCn1c(=O)c2sccc2n2c(CCCC(=O)N3CCN(c4ccc(OC)cc4)CC3)nnc12	x	x	x	49.0*
O=C(c1cc(O)ccc1O)c1coc2ccc(O)cc12	12.7	0.55	99.8*	101.0
Nc1nnnn1/N=C1/C(=O)Nc2ccc(Br)cc21	-60.4	0.15	x	72.0*
CCOC(=O)N1CCN(S(=O)(=O)c2ccccc2)CC1	x	0.25	x	x
CN(C)S(=O)(=O)c1ccc(C(=O)Oc2cc(=O)[nH]c3ccccc23)cc1	-42.0	0.2	-152.0	89.0*
COc1ccccc1/C=C1/C(=O)ON=C1C	-13.4	-2.75*	9.4	103.0
N#CCc1ccc(Oc2ccc(C(F)(F)F)cn2)cc1	x	0.25	x	x
CCn1c(C(=O)OC)cc2c1ccn2-c1ccc(F)cc1	31.6*	0.1	90.2	103.0
CC(C)OCCCNc1ncnc2sc3c(c12)CCCC3	x	x	x	-2.0*
COC(=O)CSc1nc(C)cc(N2CCOCC2)n1	-42.2	-0.8	4.5	104.0
CC(OC(=O)c1cccn1C)C(=O)Nc1ccc(Cl)cc1 (configuration not stated)	-14.2	0.15	-3.5	113.0
Cc1cc(NC(=S)N(C)C)ccc1Br	-5.2	1.95	96.2*	97.0
CCc1ccc(C(=O)Nc2nncs2)cc1	12.8	0.55	8.8	100.0
Nc1ncc(N=Nc2cc(C(=O)O)cc(C(=O)O)c2)s1	-272.7	0	18.8	82.0*
CN1CCC2(CC1)N=C(c1ccccc1)C(=S)N2	-23.3	-0.35	14.8	101.0
COC(=O)c1ccc(NC(C)=O)c(C(=O)OC)c1	x	-0.1	x	x
CCCCc1cc(=O)oc2cc(OC(C)=O)cc(OC(C)=O)c12	-0.2	-0.55	i	99.0
CC1CCN(C(=S)c2ccc(O)cc2)CC1	-11.8	-1	98.5*	100.0
Cc1cccc(C(=O)Nc2nccs2)c1	x	-3.15*	x	x
COc1ccc(C(=O)Nc2ccccc2C(=O)NC(C(=O)NCc2ccco2)C(C)C)cc1 (configuration not stated)	30.3*	0	-36.2	101.0
NS(=O)(=O)c1ccc(NC(=O)CS)cc1	-93.6	-1.45	76.0*	99.0
SMILES	MenB inh	AID504770	Mtb MbtI inh	PV pol inh
Cc1conc1NC(c1cccs1)c1ccc2cccnc2c1O (configuration not stated)	-73.5	1.05	96.7*	118.0
O=C(O)c1ccc2c(c1)CCCN2	x	0.75	x	x
O=C(O)CSCC(=O)Nc1cccc2ccccc12	35.8*	0.4	10.8	100.0
COc1ccc(N2C(=O)Cc3ccccc3C2=O)cc1	x	0.3	x	x
C/C(=C/C(=O)O)C(=O)Nc1nc(-c2cccs2)cs1	-9.5	0.15	71.8*	x
CCOC(=O)c1cnc2ccccn2c1=O	11.4	1.15	104.7	103.0
CCCCC(=O)Nc1ccc2[nH]c(=O)oc2c1	15.7	0.05	-7.4	101.0
S=C(NCc1ccco1)Nc1ccccc1	36.5*	0.95	3.9	102.0
Cc1cn(CC(C)C)c(=O)[nH]c1=O	x	1	4.4	x
Nc1cc(N)c2cc(-c3ccccc3)oc2c1	-28.8	-0.4	116.7	87.0*
Cc1oc(-c2ccccc2)nc1C(=O)N(C)CC(=O)Nc1ccc(N2CCOCC2)cc1	-31.8	1.7	-12.8	105.0
Cc1cccc(NC(=O)CSc2ccccn2)c1	2.3	-0.75	x	106.0
CNC(=S)NCCN1C(=O)S/C(=C\c2cccnc2)C1=O	-23.7	-3.05*	2.1	105.0
CC1Cc2scc[n+]2-c2ccccc2N1C=O (configuration not stated)	99.8*	-0.55	x	105.0
O=C1c2ccccc2-c2onc3c(Cl)ccc1c23	-25.8	1.75	0.6	100.0
O=C(OCC1CCNCC1)c1ccc(F)cc1	27.3*	0.95	14.2	102.0
c1ccc(CCn2nnnc2C(c2cccnc2)N2CCCCC2)cc1 (configuration not stated)	-12.5	-0.65	-9.4	104.0
CN(CC(=O)O)C(=S)c1ccccc1	5.1	-0.5	54.0*	76.0*
CC(=O)Nc1scc(C)c1-c1nc2ccccc2s1	x	-0.85	x	x
NC(=O)/C=C/C(=O)Nc1ccccc1Cl	-60.4	0.25	100.2*	101.0
N/C(COc1ccc2nonc2c1)=N\OC(=O)c1ccc(Cl)cc1	-19.6	1.4	5.8	103.0
CN(C)[C@@H]1C(=O)C(C(=O)NCN2CCCC2)=C(O)[C@@]2(O)C(=O)C3=C(O)c4c(O)cccc4[C@@](C)(O)C3CC12 (some centres not stated)	-3.6	x	-10.2	96.0
O=C(CCC(=O)c1ccc(Cl)cc1)OC1CCCCC1=O (configuration not stated)	-14.4	-0.1	-11.6	66.0*
CN(C)S(=O)(=O)c1ccc(SCC(=O)NN2C(=O)NC3(CCCCC3)C2=O)nc1	-6.3	0.05	2.4	99.0
Cn1c(=O)c(C2=NS(=O)(=O)c3ccccc3N2)c(O)c2ccccc21	32.8*	0	-4.5	99.0
SMILES	MenB inh	AID504770	Mtb MbtI inh	PV pol inh
COc1ccccc1-n1cc(C(=O)c2ccccc2O)cc(C#N)c1=O	-19.8	-0.2	96.4*	113.0
NC(=O)C1CCN(C2CC(=O)N(Cc3ccc4c(c3)OCO4)C2=O)CC1 (configuration not stated)	-38.7	0.75	86.2*	103.0
COc1ccc(-c2noc(N3CCC(C(N)=O)CC3)n2)cc1OC	2.5	0.3	-3.0	102.0
Cn1c(C2CC2)n[nH]c1=S	-51.8	2	17.4	108.0
O=C(OCC(=O)N(C1CCCCC1)C1CCCCC1)c1ccc2c(c1)OCCO2	-13.0	-0.75	-9.2	109.0
O=C(Sc1ccc(Cl)cc1)c1ccno1	-5.0	-0.55	65.2*	96.0
O=C1CSCC(=O)N1c1ccc(Cl)cc1	11.4	-0.7	4.0	93.0
OCn1c(=S)sc2ccccc21	x	-0.4	93.2*	102.0
COCc1c(CN)cnc(C)c1N	-62.4	-0.8	77.3	104.0
COc1ccc(/C=C(\C#N)S(=O)(=O)c2ccc(C(F)(F)F)cn2)cc1OC	x	1.3	x	x
Cc1csc(CC(N)=S)n1	-55.7	-1.65	98.2*	102.0
O=S1NN(c2ccccc2)S(=O)NN1c1ccccc1 (configuration not stated)	-67.9	-0.95	7.0	72.0*
CC(C)C(NC(=O)c1ccc(F)cc1)C(=O)O (configuration not stated)	x	-0.15	x	x
CC1COc2c(N3CCN(C)CC3)c(F)cc3c(=O)c(C(=O)N4CCN(c5ncccn5)CC4)cn1c23 (configuration not stated)	-23.8	0	25.6	101.0
